Rpn11 block: Rpn11 (PSMD14) deubiquitinase inhibitors, primary screen, biochemical, fluorescence polarization, uHTS; 26S proteasome non-ATPase regulatory subunit 14 (Homo sapiens), O00487; human 26S proteasome, Ub4-pepOG fluorescence polarization; 20S core pre-blocked with epoxomicin; inhibition, % at 20 µM; actives 0.59% (n = 360,000); AID 588493, 2011;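 active = inhibition at 20 µM, scaled to each plate's controls, above about 33%, limit read from the data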
PP5 inh: PP5 phosphatase inhibitors, primary screen, biochemical, fluorescence | Serine/threonine-protein phosphatase 5 (Homo sapiens), P53041 | purified PP5c, OMFP substrate fluorescence | inhibition, % at 6.7 µM | actives 0.18% (n = 320,000) | AID 1987, 2009;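 active = inhibition above the campaign's mean inhibition across all tested compounds plus 3 SD, cut at about 9.5% in these data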
PREPL inh: PREPL enzyme inhibitors, primary screen, biochemical, fluorescence polarization | Prolyl endopeptidase-like (Homo sapiens), Q4J6C6 | recombinant PREPL, fluorescence polarization activity-based probe | inhibition, % at 5.96 µM | actives 0.68% (n = 320,000) | AID 2751, 2010; in the data active = inhibition above about 43%
PP1 inh: PP1-alpha phosphatase inhibitors, primary screen, counter-screen for PP5 inhibitor project, biochemical, fluorescence, OMFP substrate, single point | purified PP1alpha | inhibition, % at 6.7 µM | actives 0.9% (n = 320,000);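 active = inhibition above the mean inhibition of all tested compounds plus 3 SD, computed separately for each screening campaign, cut at about 15% in these data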
Target sequence (P62136 whole entry, looked up): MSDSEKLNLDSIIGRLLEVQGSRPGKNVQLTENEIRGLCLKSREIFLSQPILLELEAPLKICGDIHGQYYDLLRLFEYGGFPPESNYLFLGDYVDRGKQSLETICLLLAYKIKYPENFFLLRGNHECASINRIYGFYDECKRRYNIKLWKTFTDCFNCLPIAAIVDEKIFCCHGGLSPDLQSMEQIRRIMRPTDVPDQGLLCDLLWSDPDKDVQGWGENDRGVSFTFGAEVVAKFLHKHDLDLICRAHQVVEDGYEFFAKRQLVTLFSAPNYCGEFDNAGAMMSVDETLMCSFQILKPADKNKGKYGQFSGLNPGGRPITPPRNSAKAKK
NadD block: inhibitors of S. aureus NadD, primary screen, biochemical, colorimetric, uHTS; purified NadD enzyme, colorimetric absorbance read-out; inhibition, % at 20 µM; actives 0.78% (n = 360,000); in the data active = inhibition above about 26%
A number is an active result; – = inactive; · = no result shown. Sampled rows, rich in hits. Any-hit rate of the full collection: about 2.4%.

SMILES	Rpn11 block	PP5 inh	PREPL inh	PP1 inh	NadD block
Cc1ccc(S(=O)(=O)Nc2cccnc2Oc2ccc(Cl)cc2)cc1	–	–	–	–	–
Nc1nonc1-n1nnc(C(=O)N/N=C/c2ccccc2Cl)c1CSc1ccccc1	–	–	–	–	–
COc1ccccc1N1CCN(C(=O)c2ccc3c(c2)NC(=O)C(CSCc2ccccc2C)N3)CC1 (centres undefined)	·	–	–	23	·
Cc1nc2c(C(=O)NCCC(C)C)c[nH]n2c(=O)c1Cc1ccccc1F	–	–	–	15	30
Nc1nn2c(-c3ccccc3)cc(=O)[nH]c2c1N=Nc1ccc(Br)cc1	–	·	·	·	77
O=C(O)CCNC(=O)/C(=C\c1ccco1)NC(=O)c1ccco1	–	–	–	–	–
NS(=O)(=O)c1ccc(N=Nc2c(-c3ccccc3)[nH]n(-c3nc(-c4ccccc4)cs3)c2=O)cc1	–	–	–	–	37
CC1=Nc2ccccc2/C1=C/c1sc(=N)n(-c2nccs2)c1O	89	–	–	–	–
COc1ccc(/C=C2\N=C3CCCCCN3C2=O)cc1OC	–	–	–	–	–
Cc1cc(O)c(C(=O)/C=C/c2ccc(Cl)cc2)c(=O)o1	·	–	–	17	–
Cc1ccc(C)c(N(CC(=O)N2CCCC2)S(C)(=O)=O)c1	–	–	–	–	–
CC(C)c1cc(C(C)C)c(S(=O)(=O)N2c3ccccc3[C@@]3(Br)C[C@H]4C(=O)N[C@@H](Cc5ccccc5)C(=O)N4[C@@H]23)c(C(C)C)c1	·	–	–	16	·
O=C(Cc1coc2cc3c(cc12)CCC3)NCC1(N2CCCCC2)CCCCC1	–	–	46	–	–
CC(C)C[C@H]1CNC(=S)N1CC1CCCN1C[C@H](Cc1ccccc1)N1C[C@H](Cc2ccccc2)N(CC2CCCCC2)C1=S (some centres undefined)	–	·	·	·	–
COc1cccc2cc(C(=O)C3=C(O)C(=O)N(c4cc(C)on4)C3c3cccs3)oc12 (centres undefined)	–	–	–	23	–
O=S(=O)(c1ccc(Br)cc1Cl)N1CCN(CCO)CC1	–	–	–	–	–
Cc1oc(-c2ccc(Cl)cc2)nc1CS(=O)CC(=O)NCCCN(C)C1CCCCC1 (centres undefined)	–	–	57	–	–
O=C(NCC1CCCO1)c1cn(Cc2ccccc2Cl)nc1-c1ccccc1 (centres undefined)	–	·	·	·	–
CCN1CCN(c2nc3c(c(=O)n(C)c(=O)n3C)n2Cc2cccc3ccccc23)CC1	–	–	46	–	–
C#CCCC(=O)c1ccccc1/C=[N+](\[O-])c1ccccc1	64	–	–	–	–
Cc1ccsc1/C=C1\Oc2cc(OCC(=O)c3ccccc3)ccc2C1=O	–	–	–	16	–
CCN(CC)C(=O)CSc1nc2cc3c(cc2c(=O)n1Cc1ccc2c(c1)OCO2)OCO3	–	–	–	–	–
Cc1ccc(C(=O)Nc2sc3c(c2C(=O)NCc2ccco2)CCCC3)cc1	–	–	–	–	–
CN(Cc1ccc(F)cc1)S(=O)(=O)c1nnc(NC(=O)c2ccccc2)s1	–	–	–	–	–
CC(=O)OC[C@]12CC[C@H]3[C@@](C)(CC[C@H]4C(C)(C)CCC[C@]34C)[C@@H]1CC(C1=CC(=O)OC1O)O2 (some centres undefined)	58	·	·	·	32
CCOP(=O)(OCC)C(NC(=O)Nc1ccc(Cl)c(Cl)c1)C(N)=O (centres undefined)	–	–	–	17	–
CC1(Oc2ccc(F)cc2)CCN(Cc2ccccc2OC(F)F)C1 (centres undefined)	–	·	·	·	–
Cc1coc2c1C(=O)C(=O)c1c-2ccc2c1CCCC2(C)C	–	–	–	–	33
CCOC(=O)c1sc(NC(=O)c2cc(-c3ccccc3)nc3ccccc23)c(C#N)c1C	–	–	–	–	39
CN(CC(=O)Nc1cccc(F)c1)C(=O)c1cc(S(=O)(=O)N(C)C)ccc1N1CCCC1	–	–	–	–	–

Screens deposited in PubChem by several laboratories.
